# High-throughput results deposited in PubChem by National Center for Advancing Translational Sciences (NCATS).
# In the library only some 9.9% were active in any assay of this set; here they are far more common.
# ALDH1A1 inh: ALDH1A1 (human) enzyme inhibition | P00352 | Purified ALDH1A1, NADH fluorescence, propionaldehyde substrate | Potency, µM (titrated, usually from 75.3 µM), for the others: at the top dose activity, negative = inhibition, most hits filed as inhibitors | actives 7.3% (n = 220,000) | AID 1030;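 also: plate controls were no enzyme wells and a reference inhibitor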
# KDM4E inh: JMJD2E (human) inhibition. B2RXH2. JMJD2E catalytic domain, FDH-coupled NADH fluorescence (FDH is formaldehyde dehydrogenase). Potency, µM (doses to about 57.1 µM), for inactives: top-dose activity change, negative = inhibition, actives largely listed as inhibitors. actives 1.6% (n = 230,000). AID 2147;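 also: 0% = wells with enzyme and -100% = buffer wells without enzyme; nearly all actives have a fitted effect of over 50% in size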
# Target sequence (B2RXH2 1-337 limits assumed): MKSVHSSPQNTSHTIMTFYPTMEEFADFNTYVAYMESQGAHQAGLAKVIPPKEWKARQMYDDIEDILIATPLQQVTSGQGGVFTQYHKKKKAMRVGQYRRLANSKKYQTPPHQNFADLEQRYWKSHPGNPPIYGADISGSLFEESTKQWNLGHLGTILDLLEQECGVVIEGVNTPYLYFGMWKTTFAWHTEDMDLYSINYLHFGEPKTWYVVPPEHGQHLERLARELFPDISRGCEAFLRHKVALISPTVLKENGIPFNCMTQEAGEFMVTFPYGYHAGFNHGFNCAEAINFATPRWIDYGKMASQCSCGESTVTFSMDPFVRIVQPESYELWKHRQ
# Tau FP inhib: tau fibrillization inhibition (FP); P10636; K18 P301L tau heparin fibrillization, Alexa594 FP, 6 h; Potency, µM (top dose mostly 57.7 µM), for the others: at the top dose activity, negative = inhibition, hits mostly inhibitors; actives 0.39% (n = 280,000); AID 1468; active = well fitted curve in the direction sought with a large enough effect; inconclusive = small, poorly fitted or top-dose-only effect, or another doubt; inactive = no such curve, though single readings can be large; an effect the other way counts as inactive or inconclusive; also: nearly all actives have a fitted effect of over 55% in size
# Target sequence (P10636 561-689 P618L limits assumed): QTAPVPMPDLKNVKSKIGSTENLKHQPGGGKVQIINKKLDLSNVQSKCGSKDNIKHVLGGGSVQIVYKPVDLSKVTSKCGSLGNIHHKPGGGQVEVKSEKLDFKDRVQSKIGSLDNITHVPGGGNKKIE
#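 Human tau K18 […] P301L fragment, 15 uM unlabeled plus 0.24 uM Alexa 594-labeled tau (final), with compound and 20 uM heparin in 100 mM sodium acetate pH 7; 6 hr at 37 C, then Alexa 594 FP read.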
# HPGD block: blocks human HPGD enzyme activity | actives 4.3% (n = 150,000) | Potency, µM, for inactives: at the highest dose activity change, negative = inhibition, most hits filed as inhibitors | P15428 | purified HPGD, NADH fluorescence kinetic, PGE2 substrate
#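 20 nM HPGD preincubated 15 min at room temperature with compound in 50 mM Tris-HCl pH 8, 0.01% Tween 20. Started with 1 mM NAD+ and 30 uM prostaglandin E2; NADH fluorescence (360/450 nm) read 5 times over 30-s intervals, last minus first.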
# Tau ThT inhib: inhibitors of human tau fibril formation, thioflavin T binding; P10636; recombinant tau K18 P301L, heparin-induced fibrillization, ThT fluorescence; Potency, µM (top dose mostly 57.4 µM), for inactives: at the top dose activity, negative = inhibition, hits mostly inhibitors; actives 2.1% (n = 270,000); AID 1460; active = well fitted curve in the direction sought with a large enough effect; inconclusive = small, poorly fitted or top-dose-only effect, or another doubt; inactive = no such curve, though single readings can be large; an effect the other way counts as inactive or inconclusive; also: nearly all actives have a fitted effect of over 55% in size
#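 In this qHTS, human K18 P301L tau is incubated with compound and heparin for 6 hr at 37 C, and Thioflavin T fluorescence then reports fibril load.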
# Tau fluor cs: counter-screen for tau fibril formation inhibitors; tau K18 P301L (four-repeat tau fragment) Alexa594 fluorescence, heparin fibrillization; Potency, µM (top dose mostly 57.7 µM), without a hit: top-dose activity change, negative = decrease; actives 0.93% (n = 280,000); AID 1463; active = well fitted curve in the direction sought with a large enough effect; inconclusive = small, poorly fitted or top-dose-only effect, or another doubt; inactive = no such curve, though single readings can be large; an effect the other way counts as inactive or inconclusive; also: nearly all actives have a fitted effect of over 55% in size
#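 Human K18 P301L tau (15 uM unlabeled plus 0.24 uM Alexa 594-labeled, final) in 100 mM sodium acetate pH 7 was mixed with compound and 20 uM heparin and incubated 6 hr at 37 C.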
# The depositor's hits bear a star; u = inconclusive; x = no result given; [ ] = dose if it differs, or a comment. Unless noted, calls follow the shape of the dose curve; as a rule, active = well fitted inhibition curve with a large enough effect (not every such curve was filed as active); inconclusive = small, poorly fitted or top-dose-only effect, or another doubt; inactive = no such curve, though single readings can be large or run the other way. Unless noted, % is scaled to controls: 0 for no effect and ±100 for the full control effect; potency is read from the fitted curve at half-maximal effect.
SMILES,ALDH1A1 inh,KDM4E inh,Tau FP inhib,HPGD block,Tau ThT inhib,Tau fluor cs
CCOC(=O)c1c(N2C(=O)CC(Sc3ccccc3C(=O)O)C2=O)sc2c1CCCC2 (stereo unspecified),4.5µM*,-9%,-6%,x,u,0%
O=C(NNS(=O)(=O)c1ccc(Cl)cc1)NC1CCCCC1,-3%,-3%,-4%,-1%,-3%,-2%
O=C(CNC(=O)Cc1ccccc1)NCC(=O)OCC(=O)c1cccc2ccccc12,u,-18%,9%,-10%,-15%,-13%
COc1ccc(OCCCC(=O)NCC(C)C)cc1,5%,-9%,-2%,25µM*,1%,5%
COc1ccc(-c2ccc(C(=O)O)o2)c([N+](=O)[O-])c1,u,u,u,x,u,-19%
Cn1c(=NC(=O)CCl)sc2ccccc21,0.71µM*,-9%,3%,-12%,u,-8%
Cn1cc([N+](=O)[O-])c(C(=O)Nc2ccc(C(=O)N3CCCCC3)cc2)n1,-12%,-19%,-1%,0.4µM*,1%,2%
OCCNc1ncnc2c1ncn2[C@@H]1O[C@@H](CO)[C@H](O)[C@@H]1O,-6%[13.5 µM],x,x,-8%,x,x
COC(=O)Cn1c(SCCOc2ccccc2Cl)nc2ccccc21,x,x,2%,x,u,-19%
CC1CCCC2(C1)NC(=S)c1c(sc3c1CCCC3)N2 (stereo unspecified),3.5µM*,-7%,u,4.5µM*,18µM*,u
C/C(=N/Nc1nc(-c2ccc(Cl)cc2)cs1)c1cccs1,16µM*,-1%,3%,-13%,u,u
O=C(c1cccnc1)N1N=C(C2CCCCC2)CC1(O)C(F)(F)F (stereo unspecified),13µM*,14%,-3%,x,-10%,-12%
CCCN1C(=O)C(O)(CC(=O)c2ccc3c(c2)OCCO3)c2ccccc21 (stereo unspecified),7.1µM*,-5%,3%,-17%,0%,1%
N#Cc1c(-c2ccccc2)no[n+]1[O-],5µM*,1%,u,-11%,u,-4%
Cc1cc(=O)[nH]c(SCC(=O)Nc2ccc(C(=O)O)cc2)n1,u,3%,-2%,22µM*,-5%,1%
O=C1CC(Cc2ccccc2)C(=O)N1CCCn1ccnc1 (stereo unspecified),16µM*,u,-8%,0%,-12%,-5%
CCOC(=O)c1sc(C)c2c1NC(c1ccc(N(C)C)cc1)NC2=O (stereo unspecified),3%,-1%,-2%,x,-13%,-11%
CC(C)[C@H](NC(=O)NC1CCCC1)C(=O)O,18%,8%,6%,-2%,-2%,4%
Oc1ccc2ccccc2c1CNc1cnc2ccccc2c1,u,u,-3%,u,u,u
CC(C)(C)n1nnnc1C(c1cccc(C#N)c1)N1CCN2CCCC2C1 (stereo unspecified),20µM*,-3%,5%,1%,-7%,-4%
COC(=O)c1ccc(C(NC(=O)OCc2ccccc2)/C(C)=C/[C@@H](C)C(=O)NCCc2c[nH]c3ccc(OC)cc23)cc1 (stereo partly specified),-13%,-20%,15%,-13%,-20%,u
Cc1cc(NC(=O)N(C)CCc2c(C)nn(C)c2C)ccc1Br,x,x,7%,x,-5%,6%
Cn1c(=S)[nH]c2scc(-c3cccs3)c2c1=O,22µM*,u,11%,x,u,-17%
O=C1C(c2ccncc2)N(CCC2=CCCCC2)C(=O)CN1C1CCCCC1 (stereo unspecified),u,u,u,x,7.9µM*,u
O=C1N=C(N2CCOCC2)S/C1=C/c1cc2c(cc1[N+](=O)[O-])OCO2,u,-7%,u,x,18µM*,u
SMILES,ALDH1A1 inh,KDM4E inh,Tau FP inhib,HPGD block,Tau ThT inhib,Tau fluor cs
Cc1ccc(C(=O)/C=C/c2cn(CC(O)CN3CCCCCC3)c3ccccc23)cc1 (stereo unspecified),x,x,-21%,x,13µM*,u
Cc1ccccc1OCCn1cnc2cc([N+](=O)[O-])ccc2c1=O,u,-1%,12%,x,u,u
COc1cc(OC)c(NC(=O)Cn2cnc3sc(C)c(S(=O)(=O)N4CCN(C)CC4)c3c2=O)cc1Cl,x,x,3%,x,-3%,-4%
CCOC(=O)C1CCN(c2c(NCc3ccc(C(=O)NC4CCCC4)cc3)c(=O)c2=O)CC1,-10%,6%,-12%,2µM*,3%,-7%
Cc1nn(-c2ccccc2)c2nc(C3CC3)cc(C(=O)Nc3ccc(F)cc3)c12,x,x,-17%,x,14%,-9%
COc1ccc(Nc2cc(C(=O)NCCCN(C)Cc3ccccc3)c3ccccc3n2)cc1,x,x,u,x,u,13µM*[quencher]
Cc1c(Cl)cccc1-n1ncc(C(=O)NC2CCCC2)c1C1CCN(C(=O)OC(C)(C)C)CC1,x,x,1%,x,-10%,-14%
CNC(=O)/C(C#N)=C/c1ccc(-c2ccc(OC)cc2[N+](=O)[O-])o1,0%,1%,2%,7.1µM*,u,-18%
Cc1cccc(CS(=O)(=O)c2nnc([C@H](Cc3ccccc3)NC(=O)OC(C)(C)C)o2)c1,22µM*,-7%,-9%,14µM*,-2%,-2%
Cc1ccc([N+](=O)[O-])cc1-c1ccc(/C=N\n2nnnc2N)o1,-3%,1%,-4%,-4%,-8%,-2%
COCCCNC(=O)c1cccn2c(=O)c3cc4ccccc4cc3nc12,-11%,u,-6%,-20%,14µM*,-11%
Clc1ccc(-c2nnc(SCc3ccon3)o2)c(Cl)c1,0%,-6%,1%,u,-2%,-6%
CCCOc1ccc(N2C(=O)CC(SCCc3nc4ccccc4[nH]3)C2=O)cc1 (stereo unspecified),u,-5%,-2%,x,-16%,-8%
Cc1nn2c3c(cnc2c1-c1ccc(F)cc1)C(=O)CC(c1ccccc1)C3 (stereo unspecified),x,x,-7%,x,0%,-6%
CC1=C(C(=O)OCC(C)C)C2(O)C(=O)c3ccccc3C2(O)N1 (stereo unspecified),u,4%,u,-1%,7.9µM*,-10%
COc1ccc(OC)c2[nH]c(=O)c(CCNC(=O)Cc3cccs3)cc12,-1%,u,-4%,x,-1%,-8%
CCN(Cc1ccccc1)C(=O)CSc1nncn1C,32µM*,-3%,-7%,x,2%,0%
COc1ccc(-c2cn(-c3ccc(C)cc3)c(S(=O)(=O)CC(=O)Nc3ccccc3)n2)cc1,x,x,-16%,x,-9%,-29%
O=C(CSc1nc(=O)[nH]c2c1CCC2)Nc1cc(C(F)(F)F)ccc1Cl,x,x,-10%,x,-9%,-12%
